This excerpt belongs to a sample that is enriched for hits.
Pf Dd2 inh – Plasmodium falciparum Dd2 growth inhibition. P. falciparum Dd2 growth, SYBR Green, 72 h. AID 1347417. 120,000 tested, 4.3% active. Potency, µM (top dose mostly 28.9 µM), inactives show at the top dose activity, negative = inhibition, most hits filed as inhibitors; active = well fitted inhibition curve with a large enough effect;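 also: plate controls were DMSO vehicle for no effect and reference drug for full effect; nearly all actives have a fitted effect of over 65% in size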
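Infected erythrocytes (Dd2, 0.3% parasitemia, 2.5% hematocrit final) are added to compound in RPMI-1640/Albumax II medium, grown 72 h at 37C in low oxygen, then lysed with saponin/Triton-X containing SYBR Green and read by fluorescence.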
* marks the source's active call; other numbers are inactive results; i = inactive; ! = not confirmed by another sample; [ ] = another dose, or the depositor's remark. Potency is read from the fitted curve at half-maximal effect.

SMILES | Pf Dd2 inh
COc1cccc(Nc2nc(-c3ccccc3)c3cc(C)ccc3n2)c1 | 10µM*
Clc1ccc(Nc2ncc(-c3cccnc3)c3c2OCC3)cc1 | 10µM*
COCCC(=O)N1CCC(N2C(=O)C(OCC3CC3)C23CCOCC3)CC1 (stereo not drawn) | -1%
COc1ccc(O)c(CN2CCCC(Nc3ccc(F)cc3)C2)c1 (stereo not drawn) | 2.8µM*
COc1ccc(C(=O)N2CCC([C@H]3[C@@H](OC)C(=O)N3C(C)C)CC2)c(OC)n1 | -1%
O=C(c1ccoc1)N1CCC2(CC1)CC(N(C(=O)c1ccccc1)C1CC1)CCO2 (stereo not drawn) | i
CSc1ccc2cc(CN3CC[C@@H](O)C3)c(-c3ccc(Cl)cc3)nc2c1 | 11µM*
CCCC(=O)N1Cc2ccccc2CC2(CCN(Cc3cccnc3)C2)C1 (stereo not drawn) | 11µM*
COc1cccc([C@H]2CN(C(=O)CCn3ccc(=O)[nH]c3=O)C[C@@H]2N)c1 | -8%
COC[C@H]1CCCN1Cc1nc(C2(O)CCN(C(=O)Nc3ccc(F)cc3)CC2)cs1 | -21%
Cc1ccccc1-c1noc(CCC(=O)N2CCC3(CCCNC3)C2)n1 (stereo not drawn) | -25%
Cc1nn(-c2ccccc2)c(C)c1[C@@H]1C=C[C@@H](NC(=O)CC(C)(C)CC(=O)O)C1 | -4%[44.1 µM]
O=C(c1ccc2c(c1)N(Cc1cccc(F)c1)C(=O)c1ccccc1S2)N1CCOCC1 | -17%
COc1ccc2cc(C(=O)N3CCC4(CC3)CC(O)CCO4)[nH]c2c1 (stereo not drawn) | 6%
Cc1nn2c(c1-c1ccccc1-c1ccccc1)N(C(=O)c1cccnc1)CCC2 | i
CCOC(=O)C1CCCCN1C(=O)c1c(C)oc2c1CN(Cc1cccc(F)c1)CC2 (stereo not drawn) | 6.3µM*
C#CCN(C)C(=O)C[C@@H]1c2nc(NC(=O)CCCCC)sc2C[C@@H]2[C@](C)(CO)[C@H](O)CC[C@]21C | 10µM*
O=C1CN(C(=O)COc2ccc(Cl)cc2)C(c2ccc(F)cc2)c2cc(Cl)ccc2N1 (stereo not drawn) | 10µM*
Cc1cc(N2CCCCC2)nc2ccc(NC(=O)c3ccc(F)cc3)cc12 | i
Cc1ccccc1-n1nc(C)c(CCC(=O)N(C)C(C)C)c1Oc1ccccc1F | 6.3µM*
O=C1Nc2ccc(-c3ccc4c(c3)OCO4)cc2C(=O)N2CCN(C(=O)C3CCCC3)C[C@@H]12 | i
CCOC(=O)C1CCN(C(=O)CCN(CC)C(=O)c2cc(C)oc2C)CC1 | -5%
COc1cccc([S+](=O)([O-])N2CCCC3(CC(c4cccnc4)=NO3)C2)c1 (stereo not drawn) | 5%
CC(=O)c1ccc(NC(=O)O[C@@H]2CO[C@H]3[C@@H]2OC[C@@H]3NC(=O)NCc2ccccc2)cc1 | -25%
COc1ccc(NC(=O)c2c(NCc3cccc(F)c3)sc3c2CCCC3)c(OC)c1 | 8.9µM*
SMILES | Pf Dd2 inh
O=C(NCCc1cccs1)C1CN(S(=O)(=O)c2cccnc2)CC12CCCCC2 (stereo not drawn) | -5%
COc1ccc(OC)c(S(=O)(=O)N2CCC(OC3CCN(C)CC3)CC2)c1 | i
O=S(=O)(NC[C@H]1Cn2ccnc2CO1)c1ccccc1 | 7%[44.1 µM]
OCC1(CN2CCCC2)CCN(Cc2ccc3ccccc3c2)CC1 | 6.3µM*
NC(=O)c1ccc(CC2CCN(C(=O)C3CCC3)CC2)cc1 | -11%
Cc1ccc(CNC(=O)c2cc3cn(C(C)C)cc3s2)o1 | i
O=C1NC(=NC2CCCCC2)C2(CCN([S+](=O)([O-])c3ccsc3)C2)N1c1cccnc1 (stereo not drawn) | 5%
C=CCNC(=O)c1ccc(-c2nnc3ccc(NC(=O)C4CCC4)cn23)cc1 | 3.2µM*
O=C(c1ccc(-n2cnnn2)cc1O)N1CCCC(CCc2ccc(F)cc2)C1 (stereo not drawn) | 13µM*
CCC1Oc2ccc(NC(=O)C(C)C)cc2CN(Cc2ccccc2F)C1=O (stereo not drawn) | -11%
CC(C)(C)c1ccc(-c2cn(C[C@H]3CC4CCN3C[C@@H]4C(=O)NC3CCCCC3)nn2)cc1 (stereo partly drawn) | -12%
COc1ccc(NC(=O)c2c(NC(=O)COc3ccccc3)sc3c2CCCCC3)cc1 | 11%[0.594 µM]
COc1ccc(-c2nccc3c(=O)cc(N(C)C)oc23)cn1 | 14%[44.1 µM]
Cc1ccc(C)c(Nc2nn3c(=O)c4ccc(C(=O)NC5CCCCC5)cc4nc3s2)c1 | -25%
O=C(c1ccccc1)N1CCC(n2cc(-c3nc(-c4ccccc4)no3)nn2)C1 (stereo not drawn) | 0%
COC(C)(C)C(=O)N1CCN(c2nc(-c3ccccc3)nc3c2CCC3)CC1 | i
Cn1c(CNC(=O)c2cc[nH]c2C2CCCNC2)nc2ccccc21 (stereo not drawn) | -4%
CCCNC(=O)N1CCC(OC2CCN(S(C)(=O)=O)CC2)CC1 | 20%
Cc1cc(C[C@@H]2COC[C@@H]2NC(=O)Cn2nc(C)n(-c3ccccc3)c2=O)on1 | -3%
CCc1cccc(NC(=O)CCn2ccn3nc4c(c3c2=O)CCCC4)c1 | i
O=C(C1CC1)N1CCCC2(CN[S+](=O)([O-])c3cccnc3O2)C1 (stereo not drawn) | 13%
Cc1cc(C(F)(F)F)nn1CC(=O)NCCn1c(C)cnc1C1CCC1 | -3%

Bioassay records deposited in PubChem by National Center for Advancing Translational Sciences (NCATS).
